Lamin A splicing: modulators of lamin A splicing; HeLa LMNA splicing GFP/RFP minigene ratio, 48 h; Potency, µM (highest dose often 46.1 µM), hits mostly inhibitors; actives 0.01% (n = 200,000); active = well fitted inhibition curve with a large enough effect in the signal ratio, with a control signal flat, not every such curve was filed as active; inconclusive = small, poorly fitted or top-dose-only effect, or effect the other way, or a change in a side signal; the % refers to the signal ratio
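S3 HeLa cells stably expressing lamin A-EGFP splicing minigene plus DsRed2, 600 cells/well, 48 h compound exposure at 37C. Laser-scanning cytometry; analysed as GFP (500-530 nm)/RFP (575-640 nm) total intensity ratio; 0.5% DMSO vehicle.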
HPGD inh: blocks human HPGD enzyme activity; P15428; purified HPGD, NADH fluorescence kinetic, PGE2 substrate; Potency, µM, usual class: inhibitors; actives 4.3% (n = 150,000); AID 894; active = well fitted inhibition curve with a large enough effect, not every such curve was filed as active; inconclusive = small, poorly fitted or top-dose-only effect, or another doubt; inactive = no such curve, though single readings can be large or run the other way
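NADH formation kinetics: reaction with 30 uM PGE2 and 1 mM NAD+ (final), 20 nM enzyme, Tris-HCl pH 8 with Tween 20, after 15 min compound preincubation at room temperature. Fluorescence change, last versus first of five reads.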
ALDH1A1 block: blocks purified human ALDH1A1 activity; Purified ALDH1A1, NADH fluorescence, propionaldehyde substrate; Potency, µM (titrated, usually from 75.3 µM), usual class: inhibitors; actives 7.3% (n = 220,000); P00352; active = well fitted inhibition curve with a large enough effect, not every such curve was filed as active; inconclusive = small, poorly fitted or top-dose-only effect, or another doubt; inactive = no such curve, though single readings can be large or run the other way
Target sequence (P00352 whole entry, looked up): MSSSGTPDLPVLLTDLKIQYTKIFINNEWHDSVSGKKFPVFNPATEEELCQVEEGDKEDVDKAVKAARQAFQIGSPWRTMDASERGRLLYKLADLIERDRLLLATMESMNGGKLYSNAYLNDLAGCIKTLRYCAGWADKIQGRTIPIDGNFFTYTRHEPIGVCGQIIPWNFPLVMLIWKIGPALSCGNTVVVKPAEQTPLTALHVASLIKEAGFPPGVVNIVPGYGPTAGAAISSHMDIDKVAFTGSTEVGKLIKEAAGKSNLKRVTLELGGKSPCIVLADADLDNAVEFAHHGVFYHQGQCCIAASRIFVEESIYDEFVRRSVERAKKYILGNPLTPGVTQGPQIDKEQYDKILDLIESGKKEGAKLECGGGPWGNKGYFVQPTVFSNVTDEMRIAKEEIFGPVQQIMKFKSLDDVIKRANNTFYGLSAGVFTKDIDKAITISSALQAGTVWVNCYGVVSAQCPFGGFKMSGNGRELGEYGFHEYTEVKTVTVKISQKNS
HTT ATP protect: cytoprotection in Huntington HTT-Q103 PC12 cell model; PC12 HTT-Q103 induced, cytoprotection, ATP luminescence, 40 h; Potency, µM (top dose mostly 56.4 µM), usual class: activators; actives 0.14% (n = 230,000); also: nearly all actives have a fitted effect of over 45% in size
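PC12 cells stably carrying ecdysone-inducible Htt exon 1 (Q103)–GFP were induced with 100 nM tebufenozide (final) alongside library compounds in a dose series. Cytoprotection was scored as retained ATP by ATPlite luminescence.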
HTT aggregate: reduces HttQ103-GFP aggregates in PC12 cells. PC12 HttQ103-GFP aggregates, Acumen cytometry, 40 h. Potency, µM (doses to about 46.1 µM), most hits filed as inhibitors. actives 1.1% (n = 220,000). AID 1688; also: nearly all actives have a fitted effect of over 60% in size
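PC12 cells stably carrying ecdysone-inducible HTT exon 1 Q103–GFP were induced with tebufenozide (100 nM final) and treated with library compounds in titration. GFP aggregates in lysates were counted by laser scanning cytometry.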
Luc counter: blocks Kinase-Glo luciferase, a counter-screen artifact. Q27757. actives 0.28% (n = 200,000). Potency, µM (highest dose often 38.3 µM), most hits filed as inhibitors. Kinase-Glo luciferase, ATP luminescence, 8 min; also: nearly all actives have a fitted effect of over 60% in size
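Compound is pinned into ATP-containing buffer (10 uM ATP, imidazole pH 7.2, 7 mM MgCl2). Kinase-Glo luciferase reagent is then added. Light output is recorded following an 8-min room-temperature incubation.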
Large screens that a line does not name were inactive. Hits are enriched below; roughly 9% of the tested compounds scored in any of these assays. Unless noted, calls follow the shape of the dose curve; as a rule, active = well fitted curve in the direction sought with a large enough effect; inconclusive = small, poorly fitted or top-dose-only effect, or another doubt; inactive = no such curve, though single readings can be large; an effect the other way counts as inactive or inconclusive.

CC(C)(C)c1ccc(/C=C/C(=O)N2CCOCC2)cc1	HPGD inh 25µM, ALDH1A1 block inconclusive
CCCN1Cc2cccc(C(=O)NC(CC(=O)OCC)c3ccc(OC(C)C)cc3)c2C1=O (configuration not stated)	ALDH1A1 block inconclusive (no result: Lamin A splicing, HPGD inh)
C=CCOC(=O)/C(=C/c1cccnc1)NC(=O)c1ccccc1	none (no result: Lamin A splicing, HPGD inh, ALDH1A1 block, Luc counter)
CCOc1ccc(N2C(=O)CC(Sc3ncccn3)C2=O)cc1 (configuration not stated)	ALDH1A1 block 22µM
COC(=O)c1cccc(N2C(=O)c3ccccc3S2(=O)=O)c1	HPGD inh 25µM
COCCOC(=O)C1=C(C)NC(=O)NC1c1ccc(-c2ccc(F)cc2)o1 (configuration not stated)	Lamin A splicing inconclusive, ALDH1A1 block inconclusive (no result: HPGD inh)
Cc1cc(C)cc(CC(Cc2nc3ccccc3[nH]2)c2nc3ccccc3[nH]2)c1 (configuration not stated)	Lamin A splicing inconclusive, HTT aggregate 22.4µM
CN(C)CCC[C@@]1(c2ccc(F)cc2)OCc2cc(C#N)ccc21	Lamin A splicing inconclusive
CC12CC(NC(=O)N1c1cccc(C(=O)NCc3ccc4c(c3)OCO4)c1)c1cc(Cl)ccc1O2 (configuration not stated)	Lamin A splicing inconclusive
Cc1cc(=O)oc(C)c1C(=O)NCCNC(=O)c1c(C)cc(=O)oc1C	none
Cn1c(Cc2ccccc2)nnc1SCC(=O)NC1CCCCC1	none
CC(CCc1ccccc1)NC(=O)C1CCN(c2nnc(-n3cccc3)s2)CC1 (configuration not stated)	Lamin A splicing inconclusive
COc1ccccc1NS(=O)(=O)c1cc(NC(=O)c2ccncc2)ccc1N1CCOCC1	ALDH1A1 block inconclusive
COc1cc([N+](=O)[O-])ccc1NC(=S)NCc1ccccn1	ALDH1A1 block 18µM
COCCN(C(=O)Cc1cccs1)C(C(=O)NCc1ccc(OC)cc1)c1ccccc1 (configuration not stated)	ALDH1A1 block 25µM
CN=C1SC(CC(=O)Nc2c(C)cccc2C)C(=O)N1/N=C/c1cccs1 (configuration not stated)	none
N#CC1=C(N)OC2=C(C(=O)CCC2)C1c1ccc(OC(=O)N2CCOCC2)cc1 (configuration not stated)	none
CCOC(=O)c1cncc(O)c1	none (no result: Lamin A splicing, HPGD inh, ALDH1A1 block, Luc counter)
CCOC(=O)C1CCCN(C(=O)c2ccco2)C1 (configuration not stated)	ALDH1A1 block 8.91µM
Cc1ccc(C(=O)CSC2=C(C#N)C(c3ccco3)C3=C(CC(C)(C)CC3=O)N2)cc1 (configuration not stated)	Lamin A splicing inconclusive, ALDH1A1 block 13µM
COc1ccccc1N1CCN(C(=O)CSc2nc3ccccc3nc2Cc2ccc(C)cc2)CC1	none (no result: HPGD inh, ALDH1A1 block, HTT ATP protect, HTT aggregate, Luc counter)
CCC(C)NC(=O)c1ccc(C(=O)c2ccccc2)cc1 (configuration not stated)	ALDH1A1 block inconclusive (no result: HPGD inh)
Nc1ccc(C(=O)n2c3ccccc3c3ccccc32)cc1	Lamin A splicing inconclusive, HPGD inh 32µM, ALDH1A1 block 11µM, HTT aggregate inconclusive
C=CCNC(=O)c1onc(CSc2ccccc2)c1C(=O)O	none
CCCOc1ccc(C2NC(=S)NC(c3ccccc3)=C2C(=O)Nc2ccc(C)cc2)cc1OC (configuration not stated)	ALDH1A1 block 0.35µM
O=C(NN=C1CCCC1)c1[nH]c2ccc(Cl)cc2c1-c1ccccc1	ALDH1A1 block 11.2µM (no result: Lamin A splicing, HPGD inh, Luc counter)
Cc1ccc(S(=O)(=O)N/N=C/c2cccn2-c2ccc(Cl)cc2)cc1	none
Clc1ccc(/C(Cc2nc3ccccc3[nH]2)=N\Nc2ccccc2)cc1	ALDH1A1 block 4.5µM (no result: Lamin A splicing, HPGD inh, Luc counter)
O=C(NCCNc1ccc([N+](=O)[O-])cc1)c1cccc(Br)c1	ALDH1A1 block 7.1µM (no result: HTT ATP protect)
Cc1ccc(-c2nc3ccccc3c(C(=O)NCc3cccs3)c2C)cc1	ALDH1A1 block 24µM
COCCn1c(SCc2nc3sc(C(=O)OC)c(C)c3c(=O)[nH]2)nc2ccccc21	none
CCOC(=O)/C(C#N)=C1/C=C(C)c2ccccc2N1	none (no result: HPGD inh)
CC1CCCN(c2nc(NCc3ccco3)nc(N)c2[N+](=O)[O-])C1 (configuration not stated)	Lamin A splicing inconclusive, ALDH1A1 block 2µM
O=C(CN1CCN(c2ccc(F)cc2)CC1)NCC1CCCO1 (configuration not stated)	none
COc1ccc2c(CCNC(N)=S)c[nH]c2c1	none (no result: Lamin A splicing, HPGD inh, ALDH1A1 block, Luc counter)
CCc1nc(SCc2cccnc2)[nH]c(=O)c1C	HPGD inh 25µM

Screens: PubChem, National Center for Advancing Translational Sciences (NCATS)
